Reference: PubChem BioAssay AID1745850 (National Center for Advancing Translational Sciences (NCATS), 2022)
Out of some 2,100 compounds screened, about 260 (12%) were called active. Inconclusive results (about 58%) are left out. The call rests on the fitted dose curve; in most records, active means well fitted cell-killing curve with a large enough effect; inconclusive means small, poorly fitted or top-dose-only effect, or effect the other way; inactive means flat fitted curve, though single readings scatter. Some of the results follow.

Test: Viability Counterscreen for Confirmatory qHTS for Inhibitors of ATXN expression; further: nearly all actives have a fitted effect of over 50% in size
Conditions: HEK-293 ATXN2-luc cells viability, CellTiter-Fluor, 24 h; activity change, negative = cytotoxicity: at the top concentration
Source text: PI: Daniel Scoles Ph.D. University of Utah School of Medicine, Salt Lake City, Utah MLPCN Grant: NS073009 Spinocerebellar ataxia type 2 (SCA2) is a multisystem neurodegenerative disease caused by a dominantly acting mutation leading to expansion of a polyQ domain in the ataxin-2 protein (ATXN2). SCA2 patients develop progressive ataxia and later lose function in other neuronal systems. Prominent parkinsonian signs develop in some patients. Like many neurodegenerative disorders, no symptomatic or disease-modifying treatments are known. The primary objective of the proposed research is to identify compounds inhibiting ATXN2 expression and to test them for efficacy in SCA2 mouse models. We have developed a cell-based assay paired with an in vivo mouse model using identical luciferase expression constructs. This approach takes advantage of an ATXN2-luciferase transgene, with the luciferase gene flanked by the upstream and downstream portions of the ATXN2 gene. Here we describe a 5-7 dose quantitative high thoroughput screen (qHTS) for compounds lowering ATXN2 expression. We screened the NIH Molecular Libraries Small Molecule Repository (MLSMR) and NCGC's mechanistically annotated (MIPE) and drug repurposing (NPC) collections of compounds for lowering expression of an ATXN2-luciferase reporter in HEK-293 cells. The assay is a multiplexed cell viability assay to ensure target reduction in the absence of cytotoxicity. Secondary qHTS assays included a CMV-luciferase reporter expressed in HEK-293 cells as well as a biochemical assay using recombinant luciferase to detect inhibitors of the reporter enzyme. Compounds that inhibit ATXN2 expression but is not cytotoxic were selected for confirmatory and secondary screens.
PROTOCOL TABLE (as described by Inglese J, Shamu CE and Guy RK. 2007) SEQUENCE No. (e.g., 1, 2, 3, etc.); […] (e.g., Cells, Incubation, Reagent, etc.); VALUE; DESCRIPTION. 1; Cells; 4 uL; white, solid bottom, 1536-well Greiner assay plate. 2; Incubation; 2 hr; 37 degree C in 5% humidified CO2. 3; Compounds; 23 nL; Kalypsis pintool (Wako USA) equipped with a 1536-well pin head. 4; Incubation; 24 hr; 37 degree C in 5% humidified CO2. 5; Reagent; 1 uL; Gly-Phe-7-Amino-4-trifluoromethylcoumarin. 6; Incubation; 30 min; 37 degree C in 5% humidified CO2. 7; Detection; Fluorescence; ViewLux plate reader (PerkinElmer). 8; Reagent; 3 uL; SteadyGlo luciferase solution (Promega). 9; Incubation; 5 min; room temperature. 10; Detection; Luminescence; ViewLux plate reader (PerkinElmer). NOTES (numbers refer to Sequence numbers above) 1. S2 cells expressing ATXN2-luciferase reporter were suspended in phenol-red free DMEM and dispensed in assay plates using a Multidrop Combi dispenser (Thermo Fisher Scientific). Wells containing medium only were plated on each plate, and values were used to normalize (100% inhibition) in the luciferase and CellTiter-Fluor assays. 2. Assay plates were incubated. Evaporation was prevented by covering assay plates with metal lids containing holes to allow gas diffusion. 3. Compounds were added in a dose response manner with the final concentrations of 57, 11.4, 2.28, 0.46, 0.091, 0.018, 0.0037 uM. Vehicle-only plates, with DMSO being pin-transferred to columns 5-48, were inserted uniformly at the beginning and the end of each library to monitor and record any shifts in assay performance. 5. 125 uM Gly-Phe-7-Amino-4-trifluoromethylcoumarin (MP Biomedicals) working concentration was used at a final concentration of 25 uM. 7. To assess cell viability; the assay plates were read using the ViewLux high-throughput CCD imager (PerkinElmer), wherein single end-point fluorescence measurement was acquired (excitation 405/10; emission 540/25 nm). 8. Detection reagent SteadyGlo Luciferase (Promega) was added to the assay plate. 10. Luminescence is then measured on the ViewLux imager equipped with a clear emission filter using a 2 sec exposure. […]
Potency means the concentration at half of the fitted maximal effect.

Row | SMILES | Potency | activity change, negative = cytotoxicity
1 | CC(=NCCc1c[nH]c2ccccc12)c1c(O)n(Cc2ccccc2)c(=O)[nH]c1=O | – | -15% [at 57.5 µM] (inactive)
2 | O=C(NN=Cc1ccc(N(CCCl)CCCl)cc1)c1cc(=O)[nH]c(=O)[nH]1 | – | -23.7% [at 57.5 µM] (inactive)
3 | O=[N+]([O-])c1oc2ccc3ccccc3c2c1CCO | 28.2 µM (active) | –
4 | C1=NCCc2c1[nH]c1ccccc21 | – | -16.8% (inactive)
5 | COc1cccc2c1C(=O)c1c(O)c3c(c(O)c1C2=O)CC(O)(C(C)=NO)CC3OC1CC(N)C(O)C(C)O1 (stereo not drawn) | 17.8 µM (active) | –
6 | COC1C(O)C(C)OC(OC2C(Oc3cccc4c(O)c5c(=O)oc6ccc(C)c7c(=O)oc(c34)c5c67)OC(C)C(O)C2O)C1O (stereo not drawn) | – | 9.42% (inactive)
7 | O=C1NC(=O)N(CCc2ccc(F)cc2)C(=O)/C1=C/C=C/c1ccccc1 | 11.2 µM (active) | –
8 | Cc1cccc(-n2c(/C=C/c3ccc([N+](=O)[O-])o3)nc3ccccc3c2=O)c1 | 7.08 µM (active) | –
9 | COC(=O)C(O)(c1ccc(NC(=S)NC(=O)c2ccc(Cl)cc2Cl)c(C)c1)C(F)(F)F (stereo not drawn) | – | -15.9% (inactive)
10 | N#Cc1cn(C2OC(CO)C(O)C2O)c2ncnc(N)c12 (stereo not drawn) | – | -24.1% (inactive)
11 | CCn1c(O)c(/C=N/NC(=O)c2ccccc2)c(=O)n(CC)c1=S | – | -20.6% [at 57.5 µM] (inactive)
12 | CC(C)(C)n1nnnc1C(CCc1ccccc1)N1CCC(n2c(=O)[nH]c3ccccc32)CC1 (stereo not drawn) | 22.4 µM (active) | –
13 | C[C@]12CC[C@H](O)C[C@H]1CC[C@@H]1C2CC[C@]2(C)[C@@H](C3=CC(=O)OC3)[C@@H](O)C[C@]12O (stereo partly drawn) | – | -28.4% (inactive)
14 | CC[C@@]1(O)C(=O)OCc2c1cc1n(c2=O)Cc2cc3c(NC(=O)CN)cccc3nc2-1 | – | 11.8% (inactive)
15 | C=CCCC[C@@H]1OC(=O)CNC(=O)C([C@@H](C)CC)NC(=O)[C@@H]2CCCN2C(=O)C([C@@H](C)CC)OC(=O)[C@H](Cc2ccccc2)N(C)C(=O)[C@H](C(C)C)NC(=O)C1(C)C (stereo partly drawn) | 3.16 µM (active) | –
16 | C#CCCC[C@@H]1OC(=O)CNC(=O)C([C@@H](C)CC)NC(=O)[C@@H]2CCCN2C(=O)C([C@@H](C)CC)OC(=O)[C@H](Cc2ccccc2)N(C)C(=O)[C@H](C(C)C)NC(=O)C1(C)C (stereo partly drawn) | 22.4 µM (active) | –
17 | O=c1[nH]c2ccccc2n1C1CCN(C(CCc2ccccc2)c2nnnn2C2CCCC2)CC1 (stereo not drawn) | 22.4 µM (active) | –
18 | COc1ccc(N=Cc2c(O)n(-c3ccc(C)cc3)c(=O)[nH]c2=O)cc1 | – | 0.886% [at 57.5 µM] (inactive)
19 | CCOC(=O)c1c(N)n(CCN2CCCCC2)c2nc3ccccc3nc12 | – | 4.3% [at 57.5 µM] (inactive)

Row | SMILES | Potency | activity change, negative = cytotoxicity
20 | Cc1cccc(C)c1-n1nnnc1C(c1cc2ccccc2o1)N1CCC(n2c(=O)[nH]c3ccccc32)CC1 (stereo not drawn) | 8.91 µM (active) | –
21 | CN1C2CCC1/C(=C/c1ccccn1)C(=O)/C2=C\c1ccccn1 | 1.26 µM (active) | –
22 | N#Cc1c(Br)n(C2OC(CO)C(O)C2O)c2ncnc(N)c12 (stereo not drawn) | – | -19.5% (inactive)
23 | c1ccc2sc(N3CCNCC3)nc2c1 | – | -9.18% [at 57.5 µM] (inactive)
24 | COc1ccc(CCNCc2ccc(F)cc2)cc1OC | – | -5.15% (inactive)
25 | Cc1ccc(/C=C2\C(=O)NC(=S)N(c3ccccc3F)C2=O)s1 | 8.91 µM (active) | –
26 | CSCCC(c1nnnn1-c1c(C)cccc1C)N1CCC2(CC1)C(=O)NCN2c1ccccc1 (stereo not drawn) | 31.6 µM (active) | –
27 | CC(=O)OC1(C)CC(C)C(=O)C(C(O)CC2CC(=O)NC(=O)C2)C1 (stereo not drawn) | – | -36.1% (inactive)
28 | CCOC(=O)[C@]12Cc3ccsc3[C@H]1N(Cc1ccccc1)C(=O)c1ccccc12 | – | -19.3% (inactive)
29 | NC(Cc1ccc(Cl)cc1)c1csc(Nc2ccccn2)n1 (stereo not drawn) | 25.1 µM (active) | –
30 | CC(C)CCNC(=O)c1c(N)n(Cc2ccc3c(c2)OCO3)c2nc3ccccc3nc12 | – | -11.5% [at 57.5 µM] (inactive)
31 | COC(=O)c1nc(-c2ccc3c(n2)C(=O)C(N)=C(OC)C3=O)c(N)c(-c2ccc(OC)c(OC)c2O)c1C | 15.8 µM (active) | –
32 | CCCCCn1c(NC(=O)c2ccco2)c(C(=O)OCC)c2nc3ccccc3nc21 | 28.2 µM (active) | –
33 | Cc1c2ccncc2c(C)c2c1[nH]c1ccccc12 | 22.4 µM (active) | –
34 | CCCCCCC(=O)N/N=C/c1c(O)n(CCCC)c(=S)[nH]c1=O | – | -27.8% [at 57.5 µM] (inactive)
35 | O=C(Nc1ccc(OC(=O)N2CCCCC2)cc1)N1CCOCC1 | – | -9.64% [at 57.5 µM] (inactive)
36 | CCCCCn1c(=O)c(C(=O)NCc2ccccn2)c(O)c2ccccc21 | – | -17.6% (inactive)
37 | CCC(C)N1C(=O)/C(=C\c2cnc(N(C)C)nc2)C(=O)NC1=S (stereo not drawn) | – | -15.9% [at 57.5 µM] (inactive)
38 | CCC1(OC(=O)CN)C(=O)OCc2c1cc1n(c2=O)Cc2cc3ccccc3nc2-1 (stereo not drawn) | – | 0.438% (inactive)
